Luciferase inh – blocks purified firefly luciferase enzyme activity. Potency, µM (top dose mostly 115 µM), actives largely listed as inhibitors. 76,000 compounds, 2.5% hits. purified P. pyralis luciferase, luminescence, biochemical. AID 1347043. P08659; also: nearly all actives have a fitted effect of over 65% in size
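Inhibitors were tested against purified firefly luciferase in a biochemical, low-substrate format (both substrates at 10uM) and luminescence measured with a CCD imager.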
hNpr1 antagonist – blocks ANP-stimulated signaling of human Npr1 receptor. 76,000 compounds, 1.6% hits. Potency, µM (titrated, usually from 46.3 µM), most hits filed as inhibitors. AID 1347048. HEK293 hNpr1 GloSensor cGMP, ANP-stimulated luminescence; calls by dose curve; also: nearly all actives have a fitted effect of over 60% in size
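HEK293 cells stably expressing human Npr1 and cGMP GloSensor pGS-40F, loaded 2 h with 2% GloSensor reagent, given compound 30 min at room temperature. Luminescence read before and 20 min after 0.1 nM hNppA.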
GPT2 inhibitor – blocks human glutamate pyruvate transaminase 2; Recombinant GPT2, coupled pyruvate oxidase/HRP Amplex Red fluorescence; Q8TD30; 100,000 compounds, 0.25% hits; Potency, µM (titrated, usually from 57.7 µM), most hits filed as inhibitors; AID 1671188; also: nearly all actives have a fitted effect of over 60% in size
Target sequence (Q8TD30 whole entry, looked up): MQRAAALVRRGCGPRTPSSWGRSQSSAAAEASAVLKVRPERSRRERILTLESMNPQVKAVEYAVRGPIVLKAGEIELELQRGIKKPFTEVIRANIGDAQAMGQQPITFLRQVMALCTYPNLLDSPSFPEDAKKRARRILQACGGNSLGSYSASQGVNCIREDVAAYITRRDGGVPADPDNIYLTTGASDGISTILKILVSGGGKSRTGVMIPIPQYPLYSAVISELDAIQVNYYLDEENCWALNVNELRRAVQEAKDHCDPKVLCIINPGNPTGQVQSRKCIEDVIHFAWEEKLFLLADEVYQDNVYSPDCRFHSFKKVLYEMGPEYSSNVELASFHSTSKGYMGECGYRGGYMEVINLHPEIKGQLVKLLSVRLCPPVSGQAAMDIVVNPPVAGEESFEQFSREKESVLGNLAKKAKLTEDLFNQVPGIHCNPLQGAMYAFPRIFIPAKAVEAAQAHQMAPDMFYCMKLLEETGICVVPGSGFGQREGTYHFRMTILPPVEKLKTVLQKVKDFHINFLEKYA
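Recombinant GPT2 (10ng/uL) with 250uM a-KG and 2mM L-alanine, 30 min at room temperature, in HEPES pH 7.5 buffer. Pyruvate detected by pyruvate oxidase/HRP/Amplex Red fluorescence after 30 min in the dark; AOA (50uM) as positive control.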
HEK cytotox – kills HEK 293 cells | 94,000 compounds, 6.6% hits | Potency, µM (top dose mostly 115 µM), most hits filed as inhibitors | HEK 293 viability, ATP luminescence (CellTiter-Glo), 48-72 h; also: nearly all actives have a fitted effect of over 60% in size
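Read-out: CellTiter-Glo ATP luminescence. Cells: HEK 293, 250 cells/well. Exposure: 48 or 72 hr, 37 degree Celsius.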
3T3 cytotox – kills NIH 3T3 cells; 94,000 compounds, 4.3% hits; Potency, µM (highest dose often 96.7 µM), usual class: inhibitors; NIH 3T3 viability, CellTiter-Glo ATP luminescence, 48-72 h; also: nearly all actives have a fitted effect of over 55% in size
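First NIH 3T3 cells are plated at 400 cells/well; next compound is pinned in; then plates incubate 48 or 72 hr at 37 °C; finally CellTiter-Glo is added and luminescence read after 10 min.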
A number is an active result; 0 = inactive; ? = inconclusive; - = no result given. Most compounds without a hit are left out; they make up all but 10% or so of the library. Unless noted, calls follow the shape of the dose curve; as a rule, active = well fitted curve in the direction sought with a large enough effect; inconclusive = small, poorly fitted or top-dose-only effect, or another doubt; inactive = no such curve, though single readings can be large; an effect the other way counts as inactive or inconclusive.

SMILES	Luciferase inh	hNpr1 antagonist	GPT2 inhibitor	HEK cytotox	3T3 cytotox
COc1ccc(CCNC(=O)c2ccc3nnc(-c4ccc(Cl)cc4)n3c2)cc1	-	-	0	0	0
CS(=O)(=O)N[C@@H]1C[C@H](Cn2cc(-c3cccnc3)nn2)[C@@H](O)[C@H]1O	0	0	0	0	0
COc1ccc(C(=O)N2CCCC(N3C(=O)c4c(c(C)nn4-c4ccccc4)C3C)C2)cc1 (stereo unspecified)	-	-	-	?	14.1µM
COC(=O)CNC(=O)c1ccc2nnc(-c3cc(F)ccc3F)n2c1	-	-	0	0	0
CNC(=O)CCn1ncc2cc(OCc3ccccc3-c3ccc(OC)cc3Cl)ccc21	0	0	0	?	?
COc1ccc(Nc2ccnc(N3CCC(C(=O)NC(C)C)CC3)n2)cc1	-	-	0	?	?
O=C(NC1CCCN(c2ccnc3ccnn23)C1)c1cccc(Br)c1 (stereo unspecified)	-	-	0	79.4µM	?
COc1ccc(-c2noc([C@@H]3CCCN3Cc3ccccc3OC)n2)cn1	0	0	0	?	?
COc1ccccc1-c1cccc(CN2CCC(N[S+](C)(=O)[O-])CC2)c1	-	-	0	?	?
CNC(=O)C(=O)N1C[C@H](C(=O)NC)[C@H]2c3ccccc3N(CCOC)C(=O)[C@]21C	-	-	0	?	?
COC1CCC(C(=O)N2CC(CNc3ccccc3)C3(C2)CN(c2ccccc2)C3)CC1 (stereo unspecified)	0	0	0	63.1µM	44.7µM
O=C(NCC(F)(F)F)c1ccc2nnc(-c3cc(F)ccc3F)n2c1	-	-	0	0	0
CC(=O)N1CCN(c2nc3c(s2)CC(C(=O)NCc2cccc(Cl)c2)CC3)CC1 (stereo unspecified)	0	0	0	?	0
COc1cccc([S+](=O)([O-])N2CCCC2C(=O)N2CCC(N3CCCC3=O)CC2)c1 (stereo unspecified)	-	-	0	0	0
O=C(c1ccc(Cl)cc1)N1CC2(CCCN2Cc2ccc(C(F)(F)F)cc2)Cc2ccccc21 (stereo unspecified)	-	-	0	?	?
Cc1cc(=O)n(CC(=O)NCc2ccc3c(c2)OCO3)c(N2CCc3ccccc3C2)n1	0	0	0	?	?
CCc1cc(=O)n(CC(=O)Nc2cc(OC)c(OC)c(OC)c2)c(-c2ccccc2)n1	0	?	0	45µM	?
COC(=O)c1ccc2nc(C[C@@H]3C[C@@H](C(C)C)[C@H](CNC(=O)C(C)C)C=C3C)[nH]c2c1	0	0	0	?	?
CC(=O)N1CCC(c2nn(-c3ccccn3)c(=O)[nH]2)CC1	-	-	0	0	0
Cn1ccnc1CN1CCCC12CCN(c1ccc(C(F)(F)F)cn1)CC2	0	0	0	50.1µM	?
CC(C)c1noc(-c2cn(C3CCN(C(=O)c4ccc(F)cc4)C3)nn2)n1 (stereo unspecified)	0	0	0	?	0
COc1cccc(-c2ccccc2NC(=O)C2CCN(Cc3cc(F)ccc3F)CC2)c1	0	?	0	22µM	?
COc1ccccc1-n1c(=O)c(C(=O)NCc2ccc(F)cc2)nc2cccnc21	-	-	0	0	0
CC1(c2ccccc2)N(Cc2ccccc2)C(=O)OC12CCN(C(=O)Cc1cccc(F)c1)CC2 (stereo unspecified)	0	0	0	?	10µM
O=C(C1CCCCN1Cc1ccc(-c2cccs2)cc1)N1CCC(Cc2ccccc2)CC1 (stereo unspecified)	-	-	0	?	?
SMILES	Luciferase inh	hNpr1 antagonist	GPT2 inhibitor	HEK cytotox	3T3 cytotox
O=C(c1ccccc1Cl)N1CCC2(CC1)Cc1ccccc1NC2=O	0	0	?	45µM	?
CCc1cccc2c(C(CC(=O)NCCc3ccc(OC)c(OC)c3)c3cccc(F)c3)c[nH]c12 (stereo unspecified)	0	0	0	28.2µM	?
O=C(NC1CCN(Cc2cccc(-c3cccs3)c2)CC1)c1ccncc1	-	-	0	?	?
CN(c1cc(=O)c2ccnc(-c3cccc(CO)c3)c2o1)C1CCOCC1	0	0	0	0	25µM
COc1cc(NC(=O)c2cc3c(N4CCSCC4)nc(C)cn3n2)cc(OC)c1OC	0	0	0	35.5µM	?
O=C(c1cn(CCC2CCCCN2Cc2cccnc2)nn1)N1CCOCC1 (stereo unspecified)	-	-	0	0	0
COc1ccc(-c2noc([C@@H]3C[C@H](NCc4ccc(N(C)C)cc4)CN3C)n2)cc1	63µM	0	0	35µM	50µM
COc1cccc(Nc2cccc(CN3CCCC(C)(NC(C)=O)C3)c2)c1 (stereo unspecified)	0	0	0	?	?
CC(C)Cc1ccc(S(=O)(=O)N2CCCC(Cn3cnc4cccnc43)C2)cc1 (stereo unspecified)	0	0	?	45µM	?
